Assay in all cases: DAPPL (digital affinity profiling via proximity ligation, sequencing); 10 mM Tris-HCl pH 7.5, 50 mM NaCl, 1 mM DTT, 4% glycerol, room temperature, 30 min; GST-TFs on glutathione beads, 16-mer random dsDNA library, 0.1% formaldehyde crosslink after washing; high values mean tight binding
What all share (conditions): protein: recombinant; tags: N-terminal GST; dsDNA, one strand shown

The target in one experiment is T1, ERF (Homo sapiens, UniProt P50548 1-548).
T1 sequence: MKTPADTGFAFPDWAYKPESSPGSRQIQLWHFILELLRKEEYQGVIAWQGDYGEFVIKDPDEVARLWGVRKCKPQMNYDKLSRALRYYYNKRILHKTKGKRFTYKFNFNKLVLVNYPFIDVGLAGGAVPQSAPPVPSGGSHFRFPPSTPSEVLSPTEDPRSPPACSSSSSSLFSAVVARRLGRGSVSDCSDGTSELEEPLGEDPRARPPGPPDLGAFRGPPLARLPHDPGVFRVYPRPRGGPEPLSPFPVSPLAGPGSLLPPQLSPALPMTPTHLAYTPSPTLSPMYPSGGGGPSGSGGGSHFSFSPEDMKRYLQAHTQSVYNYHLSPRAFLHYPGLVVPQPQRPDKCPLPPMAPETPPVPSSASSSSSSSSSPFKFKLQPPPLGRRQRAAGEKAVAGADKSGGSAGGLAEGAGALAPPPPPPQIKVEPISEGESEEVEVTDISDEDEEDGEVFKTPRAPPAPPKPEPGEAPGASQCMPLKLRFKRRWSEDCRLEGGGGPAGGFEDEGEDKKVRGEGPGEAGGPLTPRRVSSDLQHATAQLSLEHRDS
The procedure, abridged:
(§1)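 Pools of DNA-barcoded human transcription factors, expressed in yeast as GST fusions on glutathione beads and combined with a tag-only sample, were incubated with 200 nmole of a 16-mer random double-stranded DNA library. Incubation took 30 min at room temperature in Tris/NaCl/DTT/glycerol buffer and was followed by washing, 0.1% formaldehyde crosslinking, proximity ligation (BsaI/T4 ligase, 1 h, 37 °C), PCR amplification and sequencing on an Illumina NextSeq500. Binding signal is the ratio of a hexamer's read frequency for a factor to its frequency for the tag-only sample.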

The target in another experiment is T2, ETV3L (Homo sapiens, UniProt Q6ZN32 1-361).
T2 sequence: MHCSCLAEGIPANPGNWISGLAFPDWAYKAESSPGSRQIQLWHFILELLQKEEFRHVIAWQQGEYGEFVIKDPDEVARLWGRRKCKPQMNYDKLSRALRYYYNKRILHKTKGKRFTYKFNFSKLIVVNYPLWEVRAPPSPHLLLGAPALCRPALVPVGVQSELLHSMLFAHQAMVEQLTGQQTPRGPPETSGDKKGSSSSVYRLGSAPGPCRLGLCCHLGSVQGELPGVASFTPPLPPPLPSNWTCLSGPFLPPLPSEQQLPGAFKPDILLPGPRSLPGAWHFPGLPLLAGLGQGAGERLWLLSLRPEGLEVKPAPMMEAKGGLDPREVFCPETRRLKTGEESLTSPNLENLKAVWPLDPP
The procedure, abridged: as §1

In a further experiment the target is T3, ETS2 (Homo sapiens, UniProt P15036 1-469).
T3 sequence: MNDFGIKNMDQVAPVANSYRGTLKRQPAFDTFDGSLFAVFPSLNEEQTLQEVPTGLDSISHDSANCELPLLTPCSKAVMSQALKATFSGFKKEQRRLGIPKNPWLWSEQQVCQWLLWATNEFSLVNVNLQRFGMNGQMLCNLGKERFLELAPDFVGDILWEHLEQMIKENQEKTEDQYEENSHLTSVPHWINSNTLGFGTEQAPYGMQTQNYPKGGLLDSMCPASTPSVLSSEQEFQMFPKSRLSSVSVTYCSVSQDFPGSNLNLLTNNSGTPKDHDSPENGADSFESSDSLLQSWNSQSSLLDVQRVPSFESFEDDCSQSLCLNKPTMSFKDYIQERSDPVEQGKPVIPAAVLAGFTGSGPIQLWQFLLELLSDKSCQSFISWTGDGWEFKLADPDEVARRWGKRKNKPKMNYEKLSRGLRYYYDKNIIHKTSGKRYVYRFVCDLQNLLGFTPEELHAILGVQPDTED
The procedure, abridged:
as §1

A further experiment deals with T4, SPDEF (Homo sapiens, UniProt O95238 1-335).
T4 sequence: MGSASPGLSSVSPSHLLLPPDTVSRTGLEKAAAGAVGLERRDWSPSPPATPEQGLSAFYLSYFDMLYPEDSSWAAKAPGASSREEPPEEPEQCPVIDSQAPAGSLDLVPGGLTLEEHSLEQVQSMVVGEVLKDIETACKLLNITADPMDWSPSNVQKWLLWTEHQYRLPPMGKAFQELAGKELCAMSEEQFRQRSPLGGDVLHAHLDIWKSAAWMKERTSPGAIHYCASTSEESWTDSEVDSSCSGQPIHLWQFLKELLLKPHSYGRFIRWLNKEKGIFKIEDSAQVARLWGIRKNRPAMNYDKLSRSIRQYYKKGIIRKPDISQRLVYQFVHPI
The essentials:
as §1

A further experiment deals with T5, ETV3 (Homo sapiens, UniProt P41162-2 1-143).
T5 sequence: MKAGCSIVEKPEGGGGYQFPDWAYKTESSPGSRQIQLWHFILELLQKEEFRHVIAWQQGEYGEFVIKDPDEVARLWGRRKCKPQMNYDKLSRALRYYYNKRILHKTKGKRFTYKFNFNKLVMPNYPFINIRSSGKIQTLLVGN
The essentials:
as §1

In a further experiment the target is ETV6 (Homo sapiens, UniProt P41212 1-452). The procedure, abridged: as §1
Sequence of ETV6 (P41212 whole entry): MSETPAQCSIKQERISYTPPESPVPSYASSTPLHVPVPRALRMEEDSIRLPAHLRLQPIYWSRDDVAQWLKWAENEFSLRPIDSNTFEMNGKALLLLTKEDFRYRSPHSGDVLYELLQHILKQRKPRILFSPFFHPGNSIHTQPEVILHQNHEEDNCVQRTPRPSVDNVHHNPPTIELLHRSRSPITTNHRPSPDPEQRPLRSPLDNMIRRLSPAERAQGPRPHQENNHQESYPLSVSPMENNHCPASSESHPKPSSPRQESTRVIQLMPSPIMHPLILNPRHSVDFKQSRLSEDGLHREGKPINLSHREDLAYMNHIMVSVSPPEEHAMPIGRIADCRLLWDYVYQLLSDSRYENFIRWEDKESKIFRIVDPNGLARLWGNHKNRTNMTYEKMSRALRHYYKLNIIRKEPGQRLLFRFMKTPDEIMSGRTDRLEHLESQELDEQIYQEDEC
The target of the next experiment is T6, ETV7 (Homo sapiens, UniProt Q9Y603 1-341).
T6 sequence: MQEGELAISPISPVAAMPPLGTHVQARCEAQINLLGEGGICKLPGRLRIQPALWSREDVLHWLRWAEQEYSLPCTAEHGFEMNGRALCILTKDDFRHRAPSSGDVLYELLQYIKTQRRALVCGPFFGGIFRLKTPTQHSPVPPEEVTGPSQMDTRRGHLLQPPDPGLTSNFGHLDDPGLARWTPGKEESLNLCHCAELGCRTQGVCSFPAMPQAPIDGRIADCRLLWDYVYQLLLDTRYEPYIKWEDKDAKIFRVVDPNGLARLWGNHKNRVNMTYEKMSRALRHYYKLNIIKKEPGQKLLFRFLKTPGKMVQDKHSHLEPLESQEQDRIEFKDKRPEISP
The essentials: as §1

The target in a further experiment is T7, ELF5 (Homo sapiens, UniProt Q9UKW6-2 1-255).
T7 sequence: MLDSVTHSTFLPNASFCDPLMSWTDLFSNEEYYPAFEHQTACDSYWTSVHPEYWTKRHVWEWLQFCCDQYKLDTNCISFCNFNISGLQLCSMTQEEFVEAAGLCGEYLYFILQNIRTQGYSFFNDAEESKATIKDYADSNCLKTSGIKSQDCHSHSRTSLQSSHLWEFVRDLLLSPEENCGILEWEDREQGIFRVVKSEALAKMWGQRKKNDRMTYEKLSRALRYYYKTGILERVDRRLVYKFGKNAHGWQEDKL
The essentials: as §1

On to ATCACA, for which the binding signal is 1.04 fold enrichment (6-mer frequency, TF over GST control) with ERF; 1.05 fold enrichment (6-mer frequency, TF over GST control) with ETV3L; 1.09 fold enrichment (6-mer frequency, TF over GST control) with ETS2; 1.05 fold enrichment (6-mer frequency, TF over GST control) in the experiment with SPDEF; 1.09 fold enrichment (6-mer frequency, TF over GST control) with ETV3; 1.13 fold enrichment (6-mer frequency, TF over GST control) in the experiment with ETV6.

As to TGACTG, the binding signal with ERF was 1.15 fold enrichment (6-mer frequency, TF over GST control); with ETV3L, 1.16 fold enrichment (6-mer frequency, TF over GST control); with ETS2 it was 1.17 fold enrichment (6-mer frequency, TF over GST control); with SPDEF, 1.05 fold enrichment (6-mer frequency, TF over GST control); with ETV6, 1.06 fold enrichment (6-mer frequency, TF over GST control).

On to GATAAT, for which the binding signal with ERF was 1.11 fold enrichment (6-mer frequency, TF over GST control); with ETV3L, 1.12 fold enrichment (6-mer frequency, TF over GST control); with ETS2 it was 1.18 fold enrichment (6-mer frequency, TF over GST control); with ETV7, 1.12 fold enrichment (6-mer frequency, TF over GST control); with ELF5, 1.08 fold enrichment (6-mer frequency, TF over GST control); in the experiment with ETV3, 1.15 fold enrichment (6-mer frequency, TF over GST control). Besides, the binding signal with ETV6 is 1.05 fold enrichment (6-mer frequency, TF over GST control).

As to CATTCA, the binding signal with ERF is 1.11 fold enrichment (6-mer frequency, TF over GST control); in the experiment with ETV3L, 1.08 fold enrichment (6-mer frequency, TF over GST control); with ETS2, 1.01 fold enrichment (6-mer frequency, TF over GST control); with ETV7, 1.09 fold enrichment (6-mer frequency, TF over GST control); in the experiment with ELF5, 1.02 fold enrichment (6-mer frequency, TF over GST control); in the experiment with ETV3 it was 1.11 fold enrichment (6-mer frequency, TF over GST control). Moreover, the binding signal in the experiment with ETV6 is 1.09 fold enrichment (6-mer frequency, TF over GST control).

With TGATCG, the binding signal in the experiment with ERF was 1.24 fold enrichment (6-mer frequency, TF over GST control); with ETV3L it was 1.09 fold enrichment (6-mer frequency, TF over GST control); with ETS2, 1.03 fold enrichment (6-mer frequency, TF over GST control); with ETV7 it was 1.03 fold enrichment (6-mer frequency, TF over GST control); with ELF5 it was 1.04 fold enrichment (6-mer frequency, TF over GST control); with ETV3, 1.11 fold enrichment (6-mer frequency, TF over GST control). Moreover, the binding signal with ETV6 was 1.12 fold enrichment (6-mer frequency, TF over GST control).

For the sequence AAAGCT, the binding signal with ERF is 1.02 fold enrichment (6-mer frequency, TF over GST control); in the experiment with ETV3L, 1.01 fold enrichment (6-mer frequency, TF over GST control); with ETS2 it was 1.03 fold enrichment (6-mer frequency, TF over GST control); with ETV7, 1.03 fold enrichment (6-mer frequency, TF over GST control); with ELF5, 1.01 fold enrichment (6-mer frequency, TF over GST control); in the experiment with ETV3 it was 1.04 fold enrichment (6-mer frequency, TF over GST control). Besides, in the experiment with ETV6, the binding signal is 1.09 fold enrichment (6-mer frequency, TF over GST control).

For the sequence AGTTCT, the binding signal with ERF was 1.14 fold enrichment (6-mer frequency, TF over GST control); with ETV3L, 1.12 fold enrichment (6-mer frequency, TF over GST control); in the experiment with ETS2 it was 1.17 fold enrichment (6-mer frequency, TF over GST control); with ETV7 it was 1.11 fold enrichment (6-mer frequency, TF over GST control); in the experiment with ELF5 it was 1.15 fold enrichment (6-mer frequency, TF over GST control); in the experiment with ETV3, 1.18 fold enrichment (6-mer frequency, TF over GST control). Also, the binding signal with ETV6 was 1.13 fold enrichment (6-mer frequency, TF over GST control).

Source of the values: paper PMC7862700, “An all-to-all approach to the identification of sequence-specific readers for epigenetic DNA modifications on cytosine”.
